# The whole screen tested about 310,000 compounds, of which about 14,000 (4.5%) showed an effect of 50% or more. The effect is printed as a negative number. This excerpt belongs to a sample that is enriched for strong results.
# Target: human ether-à-go-go-related gene (hERG) potassium channel (human, UniProt Q12809)
# Experiment: primary screen, population patch clamp on CHO cells stably expressing hERG; higher = less effect of the substance
# 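Note: peak tail current of the secondary pulse compared with the same well before compound.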
# Sequence of human ether-à-go-go-related gene (hERG) potassium channel (Q12809 whole entry, looked up): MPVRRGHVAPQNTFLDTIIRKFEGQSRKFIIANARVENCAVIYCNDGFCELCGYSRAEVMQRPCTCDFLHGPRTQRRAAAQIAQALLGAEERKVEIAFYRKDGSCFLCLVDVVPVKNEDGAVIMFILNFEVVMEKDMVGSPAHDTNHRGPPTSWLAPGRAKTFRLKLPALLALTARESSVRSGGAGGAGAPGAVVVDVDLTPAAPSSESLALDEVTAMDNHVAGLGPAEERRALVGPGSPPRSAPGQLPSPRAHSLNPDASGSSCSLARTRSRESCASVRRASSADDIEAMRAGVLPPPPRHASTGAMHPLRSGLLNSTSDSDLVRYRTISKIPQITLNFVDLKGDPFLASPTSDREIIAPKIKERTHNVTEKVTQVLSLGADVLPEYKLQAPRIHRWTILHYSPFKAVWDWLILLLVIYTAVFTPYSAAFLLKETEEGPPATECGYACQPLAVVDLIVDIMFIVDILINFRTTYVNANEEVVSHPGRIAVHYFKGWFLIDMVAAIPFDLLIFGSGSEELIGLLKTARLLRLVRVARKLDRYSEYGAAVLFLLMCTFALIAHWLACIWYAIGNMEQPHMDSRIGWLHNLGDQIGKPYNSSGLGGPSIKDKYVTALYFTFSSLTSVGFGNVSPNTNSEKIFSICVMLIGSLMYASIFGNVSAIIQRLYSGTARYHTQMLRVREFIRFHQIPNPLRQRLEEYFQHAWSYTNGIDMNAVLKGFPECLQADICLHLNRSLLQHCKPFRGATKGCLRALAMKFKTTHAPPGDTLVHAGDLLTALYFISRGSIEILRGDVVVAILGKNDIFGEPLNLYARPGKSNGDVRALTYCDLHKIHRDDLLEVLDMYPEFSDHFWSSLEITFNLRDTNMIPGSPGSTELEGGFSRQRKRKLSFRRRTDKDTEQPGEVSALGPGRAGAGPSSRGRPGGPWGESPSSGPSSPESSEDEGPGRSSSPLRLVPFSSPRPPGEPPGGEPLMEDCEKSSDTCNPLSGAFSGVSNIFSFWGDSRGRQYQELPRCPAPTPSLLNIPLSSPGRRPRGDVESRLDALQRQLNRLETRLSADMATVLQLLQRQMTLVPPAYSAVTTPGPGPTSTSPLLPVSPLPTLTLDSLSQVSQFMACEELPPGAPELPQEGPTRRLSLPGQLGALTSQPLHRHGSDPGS
row,Compound,"hERG current change (%, negative = inhibition) at 10uM [%]"
1,Cc1ccc2nccc(C(=O)N3CCCC(N4CCN(c5ccc(F)cc5)CC4)C3)c2c1 (centres unmarked),-48.5
2,CCc1ccc(NC(=O)C(=O)N/N=C(\C)CC(=O)NCCOC)cc1,-2.99
3,COc1ccc(CSc2ccc(-c3nc4ccccn4c3NCc3ccccc3)cc2OC)cc1.O=C(O)C(F)(F)F,8.68
4,Cc1c(C(=O)N2CC(C)OC(C)C2)sc2nc(-c3ccccc3)cn12 (centres unmarked),-15.2
5,CCOC(=O)C1=NNC2C(=O)N(CC)C(=O)C12 (centres unmarked),9.23
6,Cc1cc(C)c2c(C)c(C(=O)Nc3c(C)n(C)n(-c4ccccc4)c3=O)oc2c1,-16.7
7,N#Cc1cc2c(=O)n3ccccc3nc2n(-c2ccc(Cl)cc2)c1=O,5.19
8,CCN1C(=O)/C(=C/C=C2\C=CN(CC)c3ccccc32)SC1=S,-4.57
9,CCCCCn1nc(C(=O)N(CC(C)C)c2c(N)n(CCCC)c(=O)[nH]c2=O)c2ccccc2c1=O,-76.6
10,Cc1ccc2c(c1)N(Cc1ccc3c(c1)OCO3)C(=O)C(C)O2 (centres unmarked),-13.5
11,COc1ccc(NS(=O)(=O)c2ccc(C(=O)N3CCN(Cc4ccccc4)CC3)cc2)cc1,-17.1
12,CCCCCC(=O)N1CCN(CCN=CC2=C(O)CC(c3ccco3)CC2=O)CC1 (centres unmarked),-76.2
13,Br.COc1ccc(C2=CSC3=NCCN23)cc1,-6.09
14,CCC(NC(=O)c1ccccc1NC(=O)c1ccco1)C(=O)NNC(=O)c1ccncc1 (centres unmarked),8.86
15,O=C(CN1C(=O)NC(c2ccccc2)(c2ccccc2)C1=O)NCc1ccccc1,-31
16,Cc1ccc2nsnc2c1NC(=O)c1ccc([N+](=O)[O-])o1,13.1
17,CC(=O)c1ccc(N2CCN(CC(O)c3ccccc3)CC2)cc1 (centres unmarked),-11.6
18,Cc1cc(CNC(=O)CC2C(=O)NCCN2Cc2ccc(-c3ccccc3)cc2)nn1C (centres unmarked),-4.68
19,N=c1c2c(ncn1CCCO)Oc1ccc3ccccc3c1C2c1ccccc1 (centres unmarked),-53.6
20,COc1ccc(-c2ccnc3nc(-n4cccc4)nn23)cc1,-14.7
21,CCOCc1nnc(NC(=O)CSCc2ccccc2)s1,-1.7
22,Cc1ccc(C2=NN(C(=O)c3cccs3)C(c3ccccc3O)C2)cc1 (centres unmarked),34
23,Clc1ccc2c(NCc3ccccn3)ccnc2c1,-39.7
24,CCC(=O)NC(c1cc(Cl)c2ccccc2c1O)C1CC1 (centres unmarked),14.5
25,CCCN1CCN(CCCNC(=O)Cn2nc(-c3ccc(C)cc3)ccc2=O)CC1,-24.6

row,Compound,"hERG current change (%, negative = inhibition) at 10uM [%]"
1,Cc1ccc2oc(=O)c3cnn(CC(=O)NC4CCCCC4C)c3c2c1 (centres unmarked),8.43
2,Cn1c(SCC(=O)OC2CCCCC2)nnc1-c1ccco1,0.11
3,C#CCOCCOCCOCCNc1nc(N2CCN(C(=O)CCCCCCCCCCNC(=O)Cn3cc(C[C@@H](C)O)nn3)CC2)nc(N2CCN(C(=O)CCCCCCCCCCNC(=O)[C@@H](CCSC)n3cc(CCO)nn3)CC2)n1,10.1
4,CCNC(=S)N1CCN(c2ccc([N+](=O)[O-])cc2)CC1,-64.5
5,Cc1nc2ncnn2c(N2CCN(S(=O)(=O)c3ccc(Br)cc3)CC2)c1C,-20.7
6,CCOC(=O)c1ccc(NC(=S)N(CCCN2CCCC2)Cc2cccs2)cc1,-67.5
7,CCCCN(CC)C(=O)/C=C/c1cccc([N+](=O)[O-])c1,-63.5
8,O=C(NC1CCCCC1)c1cc(-c2cccc(Cl)c2)on1,11.7
9,CC(=O)Nc1cccc(NC(=O)CSc2nccn2Cc2ccco2)c1,14
10,CCCCCCCNC(=O)C1(CC2CC(c3ccc(Cl)cc3)=NO2)CCN(C(=O)CCCCCBr)CC1 (centres unmarked),-79
11,c1ccc(-n2ncc3c(NCc4ccccn4)ncnc32)cc1,0.854
12,Cc1ccc(N=CC2=C(O)CC(c3ccccc3Cl)CC2=O)cc1 (centres unmarked),-6.91
13,CCOc1ccc(S(=O)(=O)N2CCOCC2)cc1NC(=O)CSCc1c(C)noc1C,-17.3
14,CCOc1ccc(S(=O)(=O)N(C)c2ccc(OCC(=O)N3c4ccc(C)cc4C4CN(C)CCC43)cc2)cc1 (centres unmarked),-38.5
15,COc1ccccc1C(=O)NCCC(=O)NC(C)c1ccc(-n2ccnc2)cc1 (centres unmarked),-17.1
16,CC1CCN(C(=O)CN(C2CCCCC2)S(C)(=O)=O)CC1,1.15
17,CC(C)CN(C(=O)COC(=O)c1c2c(nc3ccccc13)CCC2)c1c(N)n(Cc2ccccc2)c(=O)[nH]c1=O,4.06
18,COc1ccccc1CN1C[C@@H]2C[C@@H](c3ccccc3C)N3CCC[C@@]23C1=O,17.4
19,COc1ccc(NC(=O)c2ccccc2C)cc1,14.9
20,CCOc1ccc(NC(=S)Nc2ccc(OCc3ccccc3)cc2)cc1,4.64
21,NS(=O)(=O)c1ccc(NC(=O)c2cc(-c3cc(Cl)ccc3O)n[nH]2)cc1,15.7
22,CN(CCNC(=O)C1CC(=O)N(c2ccc(F)c(Cl)c2)C1)Cc1ccccc1 (centres unmarked),-52.5
23,Cc1cc(NC(=O)/C=C\C(=O)O)c([N+](=O)[O-])cc1C,11.6
24,CCN(CC)CC#CCC(O)(c1ccccc1)c1ccc(Br)cc1.Cl (centres unmarked),-50.1
25,Cc1cccc(N2CCN(C(=O)C3CCCCC3)CC2)c1C,-24.8
